Assay outcomes deposited in PubChem by several laboratories.
A selection: hits, their analogues and other compounds. The true share with any hit is near 3.2%.
Mcl1-Bid inh – Mcl-1/Bid binding inhibitors, primary screen, biochemical, TR-FRET, 1536-well; Induced myeloid leukemia cell differentiation protein Mcl-1 (Homo sapiens), Q07820; TR-FRET Mcl-1/Bid-Dy647 peptide binding; inhibition, % at 21.7 µM; 220,000 compounds, 0.97% hits; AID 1021, 2008;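 active = compounds that cut the binding signal by more than half at the single screening dose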;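 also: His-tagged Mcl-1 with europium anti-His antibody binding Bid BH3 peptide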
Target sequence (Q07820 whole entry, looked up): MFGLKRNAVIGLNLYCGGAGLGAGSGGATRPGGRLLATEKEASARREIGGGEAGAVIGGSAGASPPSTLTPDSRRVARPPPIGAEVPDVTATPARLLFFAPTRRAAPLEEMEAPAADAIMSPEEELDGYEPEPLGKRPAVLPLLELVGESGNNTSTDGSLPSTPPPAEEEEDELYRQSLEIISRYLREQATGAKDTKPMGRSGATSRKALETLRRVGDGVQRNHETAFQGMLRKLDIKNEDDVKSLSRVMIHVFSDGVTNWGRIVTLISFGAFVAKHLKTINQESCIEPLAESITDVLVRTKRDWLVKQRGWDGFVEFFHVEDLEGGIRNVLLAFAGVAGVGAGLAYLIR
Bim-Mcl-1 – inhibitors of Bim peptide binding to Mcl-1, primary screen, biochemical, bead-based flow cytometry, multiplex; Induced myeloid leukemia cell differentiation protein Mcl-1 (Homo sapiens), Q07820; Bim peptide-Mcl-1 binding; inhibition, % at 10 µM; 190,000 compounds, 0.1% hits; in the data active = inhibition above about 40%
p47phox inh – p47phox/p22phox peptide binding inhibitors, primary screen, biochemical, uHTS, NADPH oxidase regulatory subunit | Neutrophil cytosol factor 1 (Homo sapiens), P14598 | fluorescence polarization, 2 h | inhibition, % at 24.7 µM | 220,000 compounds, 0.53% hits;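 active = inhibition above about 30%, limit read from the data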
Mcl1-Noxa inh – Mcl-1/Noxa binding inhibitors, primary screen, biochemical, TR-FRET, 1536-well; TR-FRET Mcl-1/Noxa peptide binding, 2 h; inhibition, % at 21.7 µM; 220,000 compounds, 1.5% hits; Induced myeloid leukemia cell differentiation protein Mcl-1 (Homo sapiens), Q07820;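 active = compounds that cut the protein-peptide binding signal by more than 50% relative to plate controls in a single-dose test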;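 also: His-tagged Mcl-1 with rhodamine Noxa BH3 peptide and terbium anti-His antibody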
14-3-3 Bad PPI – inhibitors of 14-3-3 zeta/Bad binding, primary screen, biochemical, TR-FRET, bovine 14-3-3 zeta; inhibition, % at 21.7 µM; AID 781, 2007; 220,000 compounds, 0.71% hits; 14-3-3 protein zeta/delta (Bos taurus), P63103; TR-FRET 14-3-3zeta/Dy647-pBad peptide displacement, 1 h;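 active = inhibition above about 70%, limit read from the data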
Target sequence (P63103 whole entry, looked up): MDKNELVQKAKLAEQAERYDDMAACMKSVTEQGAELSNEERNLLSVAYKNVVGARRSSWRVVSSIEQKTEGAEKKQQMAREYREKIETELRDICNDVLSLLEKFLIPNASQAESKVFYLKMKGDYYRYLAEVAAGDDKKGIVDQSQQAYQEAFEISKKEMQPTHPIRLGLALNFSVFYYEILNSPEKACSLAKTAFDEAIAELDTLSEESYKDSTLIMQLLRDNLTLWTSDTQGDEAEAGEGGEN
Hits are given with their value; – = inactive; · = no result shown; [ ] = dose if it differs, or a comment.

SMILES | Mcl1-Bid inh | Bim-Mcl-1 | p47phox inh | Mcl1-Noxa inh | 14-3-3 Bad PPI
COc1ccc(/C=C/C(=O)NC(=S)Nc2cc3oc4ccccc4c3cc2OC)cc1 | – | – | – | – | –
CN(C)c1ccc(NC(=O)c2ccc(COc3cccc(Cl)c3)o2)cc1 | – | – | – | 85 | –
COc1ccc2cc(C3OCCO3)c(Cl)nc2c1 | – | – | – | – | –
CCCCOc1ccc(C(=O)CCN2CCCCC2)cc1 | – | – | – | – | –
Cc1[nH]n(-c2cccc3ccccc23)c(=O)c1/C=N/c1sc2c(c1C#N)CCC2 | – | – | – | – | –
C#CCNC(=O)C1=C[C@H](c2ccc(C(F)(F)F)cc2)C[C@H](OCCCCO)O1 | – | – | · | – | –
CN1CCN(C(=S)NC(=O)c2ccc(C(C)(C)C)cc2)CC1 | – | – | – | – | –
O=C1NC(=S)S/C1=C\C=C\c1ccc([N+](=O)[O-])o1 | – | · | – | 103 | 87
CN1CCc2c(sc3c2C(=O)NC(c2ccco2)N3)C1 (centres undefined) | – | – | – | – | –
O=C1CN(C(=O)CCN2CCOCC2)C(c2ccccc2)c2cc(Br)ccc2N1 (centres undefined) | – | 44.0 | – | – | –
CCOC(=O)Cc1csc(SCC(=O)Nc2sc3c(c2C(N)=O)CCC3)n1 | – | – | – | 71.2 | –
Cc1cc2sc3ccccc3c(=O)c2c(C)c1O | – | – | – | – | –
N#C/C(=C\Nc1ccc2cn[nH]c2c1)c1nc(-c2ccc(Cl)cc2)cs1 | 58.1 | – | – | 52.7 | 91.2
O=C1c2cccc3cccc(c23)C(=O)N1CCN1CCN(C(=S)Nc2ccc(Cl)cc2)CC1 | – | – | 32 | – | –
O=C1/C(=C/c2ccccn2)SC(=S)N1c1ccc(O)cc1 | – | · | – | 77 | –
CCCCCCCc1c(O)nc(SCCN2CCOCC2)[nH]c1=O | – | – | – | – | –
CC(/C=N\Nc1nnc2c(n1)[nH]c1c(C)cccc12)=C\c1ccco1 | 78 | – | – | 87 | –
CCOC(=O)CSc1ncnc2c1cnn2-c1ccc(Cl)cc1 | – | – | – | – | 85.3
Cc1cccc(OCC(=O)Nc2ccccc2C(=O)N2CCOCC2)c1 | – | – | – | 59.3 | –
COc1cc(N(C)C)c([N+](=O)[O-])cc1C(=O)N1CCOCC1 | – | – | – | – | –
COc1cc2c(cc1NC(=O)CSc1ccccc1)oc1ccccc12 | – | – | – | – | –
O=C(Oc1coc(CSc2ncccn2)cc1=O)c1ccccc1[N+](=O)[O-] | – | – | – | – | –
Cc1cccc(NC2SC(=O)NC2=O)c1 (centres undefined) | – | – | – | – | –
CC(C)CC1NC(=S)N(C2CCCCC2)C1=O (centres undefined) | – | – | – | – | –
CC(=O)NCCCC(=O)NN1C(=S)N(Cc2ccccc2)C(=O)C1CC(=O)Nc1cccc(C)c1 (centres undefined) | – | – | – | – | –
SMILES | Mcl1-Bid inh | Bim-Mcl-1 | p47phox inh | Mcl1-Noxa inh | 14-3-3 Bad PPI
CCCCNC(=O)COC(=O)c1ccccc1F | – | · | – | – | –
Cc1ccc(-n2c(C)nn(CC#N)c2=O)cc1 | – | – | – | – | 87
S=c1[nH]nc(-c2cccc(Cl)c2)n1CCN1CCCCC1 | 95.5 | – | – | – | –
Cc1ccc(Oc2nc3ccccc3n3cccc23)cc1 | – | – | – | – | –
O=C(Nc1cccc(N2CCCC2)c1)c1cccs1 | – | – | – | 51 | –
COc1ccc(NC(=O)CSc2nc3c(cc2C#N)CN(C)CC3)cc1 | – | – | – | – | –
CC1CN(CC(=O)Nc2cc(S(=O)(=O)N3CCCC3)ccc2Cl)CC(C)O1 (centres undefined) | – | – | – | – | –
CNC(=O)NC1CCCc2ccccc21 (centres undefined) | – | – | – | 92.1 | –
Cc1ccc(NC(=O)CCSc2nc(C)cc(C)n2)cc1 | – | – | – | – | –
Cn1c(SCC(=O)Nc2ccc3nc(SCC(=O)N4CCCC4)sc3c2)nnc1-c1ccccc1 | – | – | – | 97 | –
O=C(COc1ccccc1Br)Nc1ccccc1C(F)(F)F | – | – | – | – | –
CCOC(=O)Cn1c(=NC(=O)c2sc3ccccc3c2Cl)sc2cc(S(N)(=O)=O)ccc21 | – | – | – | – | 79[fluorescence artefact?]
C=CCn1c(CSCc2ccc(Cl)cc2Cl)nnc1SCC(=O)Nc1ccc(C(=O)O)cc1 | – | · | – | – | –
O=C(O)c1cccc(-n2cccc2/C=C2/NC(=O)N(c3ccc(Cl)cc3)C2=O)c1 | 98.2 | – | – | 113.0 | 93.9
Cn1c(=O)c2c(ncn2CC(=O)OCC(=O)Nc2cccc(Cl)c2)n(C)c1=O | – | – | – | – | –
COc1ccc(C(=S)N2CCCCCC2)cc1 | – | 41.0 | – | – | –
O=C(COCC(=O)NCc1ccccc1)NCc1ccccc1 | – | 49 | – | – | –
CC(C)c1ccc(OC(=O)NCCO)cc1 | – | – | 41 | – | –
CCN(CC)CCN(C)Cc1ccc(Br)cc1 | – | – | – | – | 76
CCSc1nnc(NC(=O)C2CC(=O)N(Cc3ccccc3)C2)s1 (centres undefined) | – | – | · | – | –
COc1cccc(CC(=O)Nc2ccccc2C(=O)N2CCOCC2)c1 | – | – | – | – | –
O=c1c(C(c2ccccc2)c2c(O)sc3ccccc3c2=O)c(O)sc2ccccc12 | 71 | – | – | 53 | –
Cc1ccccc1-n1c(SCC(=O)N/N=C/c2c(C)nn(-c3ccccc3)c2C)nc2ccccc2c1=O | – | – | – | – | 89
Cc1cc(C)n(Cc2cccc(F)c2)c(=O)c1C#N | 96.5 | – | – | – | –
C#Cc1ccc([C@@H]2C=C(C(=O)N3CCN(Cc4ccc5c(c4)OCO5)CC3)O[C@H](OCCCCO)C2)cc1 | 84 | – | – | – | –
Cc1cccc(SCc2noc(C(=O)NCC3CCCO3)c2C(=O)O)c1 (centres undefined) | – | – | – | – | –
CCN(CC)CCOC(=O)c1ccc(N/C=C(/C#N)c2nc(-c3ccc(OC)cc3)cs2)cc1 | – | · | – | – | –
O=C1CC(=C(c2ccccc2)c2ccccc2)C(=O)N1CCCCN1CCN(c2ccccc2)CC1 | – | – | – | – | 76
CCOC(=O)C1(C)C=C(Nc2ccc(NC(C)=O)cc2)C(=O)N1c1ccc(NC(C)=O)cc1 (centres undefined) | – | · | – | – | –
